Experimental data reported in PubChem BioAssay (NCI).
About 83,000 compounds went through this panel and 20% of them were active in at least one assay; those are over-represented in the sample as a whole.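 Cells were grown in 96-well plates and exposed to the test compound at a single concentration for 48 hours; results are reported as percent growth, with values below 10 considered active.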 A number with no mark means an inactive call. The source made the active and inactive calls.

How the values were obtained:
Test in all cases: NCI-60 one-dose screen, 48 h (100 = growth as untreated, 0 = no growth, -100 = all killed)
Settings in all cases: 10 µM
T-47D breast = test system: T-47D breast
BT-549 breast = test system: BT-549 breast
MDA-MB-435 melanoma = test system: MDA-MB-435 melanoma
SW-620 colon = test system: SW-620 colon
MCF7 breast = test system: MCF7 breast
HCT-116 colon = test system: HCT-116 colon
HCC-2998 colon = test system: HCC-2998 colon
KM12 colon = test system: KM12 colon
MDA-MB-468 breast = test system: MDA-MB-468 breast

SMILES	growth (T-47D breast)	growth (BT-549 breast)	growth (MDA-MB-435 melanoma)	growth (SW-620 colon)	growth (MCF7 breast)	growth (HCT-116 colon)	growth (HCC-2998 colon)	growth (KM12 colon)	growth (MDA-MB-468 breast)
Cc1cc(C)nc(SCC(=O)Nc2ccc(S(N)(=O)=O)cc2)n1	105%	132%	107%	116%	96.6%	111%	109%	107%	98.2%
O=C1NC(=NC23CC4CC(CC(C4)C2)C3)N/C1=C\c1ccc2ncsc2c1	-0.474% (active)	-11.5% (active)	17.8%	5.03% (active)	-9.76% (active)	14.1%	16.2%	2.26% (active)	-48.2% (active)
O=C(Nc1ccc(OCC(=O)c2ccccc2)cc1)Nc1ccc(Cl)c(C(F)(F)F)c1	3.26% (active)	33.7%	-25.4% (active)	32%	35%	29.6%	28.6%	1.99% (active)	-5.5% (active)
COc1ccccc1[C@H]1C(C(=O)c2ccc(Cl)cc2)C2(N[C@@H]1c1ccccc1)C(=O)Nc1ccccc12 (stereo not given in full)	6.01% (active)	-22.7% (active)	-58.7% (active)	5.84% (active)	-11.1% (active)	0.0933% (active)	-51.1% (active)	-13.5% (active)	-29.6% (active)
O=C(CSc1nnc(-c2c[nH]c3ccccc23)n1-c1ccccc1)Nc1ccc(C(=O)/C=C/c2ccccc2Cl)cc1	43.1%	84.4%	65.8%	87.6%	40.4%	22.1%	94.6%	74.7%	72.1%
CCOC(=O)CNC(=O)CN(Cc1ccccc1)C(=O)[C@@]1(C)CCC[C@]2(C)[C@H]3CC4C(C(C)C)=C[C@]3(CC[C@H]21)[C@@H]1C(=O)CCC(=O)[C@H]41	52.2%	67.8%	70.6%	49.8%	13.1%	36.5%	37.8%	77.7%	3.12% (active)
COc1cc(/C=C/C(=O)c2ccc(NC(=O)CSc3nnc(-c4c[nH]c5ccccc45)n3-c3ccccc3)cc2)cc(OC)c1OC	69.6%	54.9%	34.1%	25.4%	10%	-30.2% (active)	23.8%	48.8%	37%
COc1ccc(/C(C)=N/N=C2C(=O)N(C)c3ccc(Br)cc32)cc1S(N)(=O)=O	52.6%	29.2%	95.9%	85.7%	57.8%	74.4%	98.3%	97.8%	70.2%
CC(=O)c1ccc(NC(=O)NCn2c(=O)[nH]c3ccccc3c2=O)cc1	83%	159%	99.6%	101%	83%	110%	112%	103%	92%
Cc1ccc(-c2ccc(SCC(=O)Nc3ccc(Cl)c(C(F)(F)F)c3)nn2)cc1	26.2%	25.4%	-18.8% (active)	24.2%	15.9%	10.3%	12.9%	24.7%	-31% (active)
COc1ccc(/C=C/C(=O)c2ccc(NC(=O)CN3C(=O)NC(C)(c4ccccc4)C3=O)cc2)cc1 (stereo not given)	38.6%	71.6%	16.7%	88.8%	4.86% (active)	12.8%	102%	49.3%	49.4%
COc1ccc(CN2[C@@H](C(=O)NCc3ccc(C(=O)NO)cc3)Cc3c([nH]c4ccccc34)[C@@H]2C2CC2)cc1	3.04% (active)	43.3%	-42.1% (active)	-21.5% (active)	14.1%	12.9%	25.1%	20.3%	-3.5% (active)
COc1cc2c(cc1OC)/C(=C\c1sc(Nc3ccc(O)cc3)nc1O)C(C(=O)O)=N2	46.7%	57.2%	-77.3% (active)	26.8%	12.3%	21.4%	36.7%	20.9%	-1.14% (active)
CCC(C)S(=O)(=O)c1oc(-c2ccc(C)cc2)nc1S(=O)(=O)c1ccccc1 (stereo not given)	-73.5% (active)	-13.3% (active)	-98.2% (active)	-38.6% (active)	-56.5% (active)	-6.96% (active)	-84.6% (active)	-65% (active)	-93.4% (active)
O=C1CCC(N2Cc3c(NCc4ccc(-c5ccccc5)cc4)cccc3C2=O)C(=O)N1 (stereo not given)	41.5%	23.4%	93.2%	51.3%	76%	74.7%	67.4%	75.3%	-12.6% (active)
CCCCSc1nc(Nc2ccc(/C(C)=N/NC(N)=S)cc2)c(C#N)c(-c2ccccc2)n1	45.9%	31.1%	65.4%	56.8%	30.7%	24.6%	53.1%	72.4%	-28.4% (active)
CN1C/C(=C\c2ccc(O)cc2O)c2[o+]c3cc(O)ccc3cc2C1	3.02% (active)	39.8%	20.4%	23.1%	11%	16.4%	25.2%	25%	-16.3% (active)
C[C@H]1[C@H](C)CC[C@]2(COC(=O)CCC(=O)NCC#CCN3CCNCC3)CC[C@]3(C)C(=CC[C@@H]4[C@@]5(C)CCCNC(C)(C)[C@@H]5CC[C@]43C)[C@H]12	40%	55.4%	32.4%	-2.55% (active)	1.4% (active)	10.5%	-41.7% (active)	32.4%	17.9%
Nc1cccnc1/C=N/NC(=S)NCCNC(=O)c1ccc(-n2nc(-c3ccccc3O)nc2-c2ccccc2O)cc1	7.42% (active)	-5.4% (active)	53.8%	58.5%	5.17% (active)	7.1% (active)	-7.32% (active)	11.6%	-56.1% (active)
CC1CC(c2ccc(N(C)C)cc2)=NN1c1nc(O)c(C2=c3cc(Br)ccc3=NC2=O)s1 (stereo not given)	66.7%	85%	102%	78.9%	78.6%	66.8%	32.1%	73.2%	54.2%
COc1ccc(/C=N/N=C(\C)c2ccc3c(c2)Nc2ccccc2S3)cc1O	21.5%	40.1%	34.7%	68.5%	11.9%	38.7%	51.2%	39.2%	0.0526% (active)
O=C1NC(=NC23CC4CC(CC(C4)C2)C3)N/C1=C\c1ccc2ncoc2c1	-0.573% (active)	-20.6% (active)	16.8%	9.67% (active)	1.42% (active)	27.6%	-5.81% (active)	4.28% (active)	-60% (active)
O=C(Cn1nc(-c2ccccc2)ccc1=O)NNC(=S)NC1CCCCC1	82%	111%	110%	113%	99.4%	112%	114%	109%	103%
O=C(Nc1ccc(I)cc1)Nc1nc2ccc([N+](=O)[O-])cc2s1	-85.9% (active)	-99.6% (active)	-96.1% (active)	-80.4% (active)	-93.6% (active)	-100% (active)	-95.6% (active)	-93.3% (active)	-97.2% (active)
CC1(C)CC[C@]2(C(=O)Nc3ccccc3)CC[C@]3(C)C(=CC[C@@H]4[C@@]5(C)CC[C@H](N)C(C)(C)[C@@H]5CC[C@]43C)[C@H]2C1	81.5%	113%	59.1%	8.55% (active)	-73.8% (active)	-99.5% (active)	-64.3% (active)	36.1%	1.83% (active)
